Measurements published in ChEMBL document CHEMBL3433997, “St. Jude Leishmania screening dataset” (2016).

Target: Glucose transporter (Leishmania mexicana) (UniProt O61059)
Assay: ST_JUDE_LEISH: Cytotoxicity at 2uM final concentration against transgenic Leishmania Mexicana promastigotes LmGT2 that are glucose transport deficient and complemented with the L. Mexicana glucose transporter 2. Activity is measured by DNA content using SYBR green in vitro
Format: functional

| Structure (SMILES) | inhibition |
| --- | --- |
| CCCC(CNCc1cccc(OC(F)(F)C(F)F)c1)CNc1cc(=O)c2ccccc2[nH]1 (stereo not given) | -4.05% |
| CCN(CC)c1ccccc1CNC(=O)c1cc(Cl)c(N)cc1OC | 8.59% |
| CCN(CC)S(=O)(=O)c1ccc(Cl)c(C(=O)Nc2ccc3nc(C)sc3c2)c1 | -1.58% |
| O=C(/C=C/c1ccc2ccccc2c1)NCC1(c2ccc(-c3ccccc3)cc2)CCOCC1 | 3.08% |
| O=C(Nc1cccc(-c2cccc(-c3nc4ccccc4[nH]3)c2)c1)Nc1ccc(F)c(F)c1F | 3.88% |
| CCCCN1Cc2c(n(CC(=O)Nc3ccccc3)c3cc(-c4ccccc4)nn3c2=O)C1=O | 1.8% |
| Cc1cccc2nc(-c3ccc(-c4ccc(NC(=O)Nc5ccc(Cl)c(Cl)c5)cc4)s3)[nH]c12 | -6.86% |
| COc1cccc(C(=O)C2CC2CN(C)CC(O)c2cc(C)c(OC)cc2C)c1 (stereo not given) | 0.15% |
| O=C(Nc1cccc(C(F)(F)F)c1)c1cccc(S(=O)(=O)NCC2CCCN(CC3CCCCC3)C2)c1 (stereo not given) | -2.09% |
| Cn1cc(Br)c(-c2cccc(Nc3ccnc4cc(-c5nccs5)ccc34)c2)n1 | 4.06% |
| CC1=C(C(=O)OCCOCc2ccccc2)C(c2ccccc2C(F)(F)F)C(C(=O)OCCOCc2ccccc2)=C(C)N1 | -2.95% |
| Cc1cc(OCCCN2CCCCC2C)ccc1NC(=O)COc1ccc(Cl)cc1C(=O)c1cc(Cl)cc(C#N)c1 (stereo not given) | 58% |
| CC(C)(C)c1ccc(CNCCOc2ccc(Nc3nnc(-c4ccc(-c5ncc[nH]5)cc4)o3)c3ccccc23)cc1 | 2.83% |
| C=CCn1c(Cc2ccccc2)nnc1Sc1ccc(C#N)c([N+](=O)[O-])c1 | 2.02% |
| O=C(NC1CCN(Cc2ccccc2)CC1)c1cccc(-c2cc3cc(Cl)c(Cl)cc3[nH]2)c1 | -0.91% |
| CC(C)Cc1ccc(N2CCN(CCCCNC(=O)c3ccc(NC(=O)c4cc(C(F)(F)F)cc(C(F)(F)F)c4)cc3)CC2)cc1 | -0.64% |
| CCC(C)(C)C1CCc2nc(N)nc(N)c2C1 (stereo not given) | 56.1% |
| NC(=O)COc1c(C2CCN(CCN3CCC(CNC(=O)c4ccc(-c5ccc(C(F)(F)F)cc5)cc4)CC3)CC2)ccc2c1CCCC2 | 3.32% |
| CC(C)c1ccc(C=CC(=O)N2CCC(CCN3CCC(c4c[nH]c5ccccc45)CC3)CC2)cc1 | -0.06% |
| N=C(N)NC(=O)Nc1ccc(Cl)c(Cl)c1 | -1.06% |

| Structure (SMILES) | inhibition |
| --- | --- |
| Cc1cccc2nc(-c3ccc(-c4cccc(CNCc5ccc(S(C)(=O)=O)cc5)c4)s3)[nH]c12 | 9.52% |
| FC(F)(F)COc1ccc2ccccc2c1CCNCCCCNCCc1c(OCC(F)(F)F)ccc2ccccc12 | 107% |
| CN(C)CCCN1CCN(C(=O)c2cc3cc(-c4ccccc4)ccc3n2S(=O)(=O)c2ccccc2)CC1 | 2.85% |
| Cc1ccc(C(=O)Nc2ccc(Nc3ccnc4cc(-c5nccs5)ccc34)cc2O)cc1 | 1.89% |
| COc1cc(OC)c2c(C)cc(NCCCN3CCOCC3)nc2c1 | -0.42% |
| CN1CCN(Cc2cccc(-c3ccc4c(Nc5ccc(Oc6ccccc6)cc5)ccnc4c3)c2)CC1 | 18.6% |
| CO/C(=C\C=C\c1cc2cc(Cl)c(Cl)cc2[nH]1)C(=O)NCCCN1CC(C)N(C)CC1C (stereo not given) | 6.63% |
| O=C(Nc1ccncc1)c1cn(-c2ccccc2)nc1-c1cccs1 | 3.52% |
| COCCNCc1ncsc1-c1ccc2c(Nc3ccc(Oc4ccccc4)cc3)ccnc2c1 | 2.26% |
| O=C1NC(=O)C(c2ccc(Cl)cc2)=C1Nc1cccc(S(=O)(=O)C(F)(F)F)c1 | 1.48% |
| COc1ccc(-c2nnc(Sc3ccc(C#N)c([N+](=O)[O-])c3)n2CCC(C)C)cc1 | -0.81% |
| COc1ccc2[nH]c(C)cc(=NN=Cc3ccncc3)c2c1 | 4.43% |
| CN(C)Cc1cccc(-c2ccc(NC(=O)c3ccc4c(=O)n(CCN5CCCCC5)cnc4c3)cc2)c1 | 0.81% |
| Fc1cccc(COc2ccc(Nc3ncnc4ccc(C#C[C@H]5CCCN5)cc34)cc2Cl)c1 | 2.2% |
| CCCNc1nc(Nc2ccccc2C)nc2ccccc12 | 13.8% |
| CCC(C)NCC(O)(c1ccc(Cl)cc1)c1ccc(Cl)cc1 (stereo not given) | -0.2% |
| CC(C)=C(C(=O)OCc1ccccc1)N1C(=O)[C@@H](NC(c2ccccc2)(c2ccccc2)c2ccccc2)[C@H]1[S+]([O-])CC(=O)OC(C)(C)C (stereo not given in full) | 0.75% |
| CC(=O)Nc1ccc(S(=O)(=O)N(Cc2cccc(Oc3ccccc3)c2)C2CCN(C/C=C(\C)CCC=C(C)C)CC2)cc1 | -0.73% |
| COc1ccc(-c2ccc(NC(=O)c3ccc(Cl)cc3)cc2)cc1CN1CCNCC1 | 2% |
| CCC[C@@H]([C@@H](CC1CCCCC1)C(=O)N[C@H](C(=O)Nc1nccc(N)n1)C(C)(C)C)N(O)C=O | 4.24% |
